Compound activity deposited in PubChem by National Center for Advancing Translational Sciences (NCATS).
TrxR1 substrate = is turned over as a substrate by rat TrxR1. 0.01% of 390,000 active. O89049. Potency, µM (series often up to 114 µM), for inactives: at the top dose activity change, negative = substrate turnover. purified TrxR1 substrate turnover, NADPH consumption readout. AID 588456; note: potency is the fitted concentration of half-maximal effect; nearly all actives have a fitted effect of over 50% in size
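Rat TrxR1, dispensed at 90 nM, was prereduced with 400 uM NADPH (final) for 5 min at ~22 deg C, then incubated with compound 15 min before 400 uM selenite. A first-read NADPH fluorescence drop versus no-compound background flagged substrates.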
rTrxR1 inhibitor = rat TrxR1 inhibition; recombinant rTrxR1, NADPH fluorescence consumption, selenite substrate; Potency, µM (series often up to 114 µM), inactives show at the top dose activity change, negative = inhibition, usual class: inhibitors; 1% of 390,000 active; AID 588453; note: potency is the fitted concentration of half-maximal effect; nearly all actives have a fitted effect of over 65% in size
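Rat TrxR1 (90 nM in the dispensed reagent) was pre-reduced with 400 uM NADPH for 5 min at room temperature, then incubated with compound for 15 min. After 400 uM selenite was added, NADPH fluorescence (Ex 340/Em 450 nm) was followed for 8 min.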
IDH1 R132H inh = inhibitors of human mutant IDH1 R132H; Potency, µM (doses to about 76.6 µM), for the others: at the top dose activity change, negative = inhibition, most hits filed as inhibitors; IDH1-R132H enzyme, NADPH consumption, diaphorase/resazurin fluorescence; O75874; 0.093% of 390,000 active; note: potency is the fitted concentration of half-maximal effect; nearly all actives have a fitted effect of over 65% in size
Target sequence (O75874 whole entry R132H, stated change not applied): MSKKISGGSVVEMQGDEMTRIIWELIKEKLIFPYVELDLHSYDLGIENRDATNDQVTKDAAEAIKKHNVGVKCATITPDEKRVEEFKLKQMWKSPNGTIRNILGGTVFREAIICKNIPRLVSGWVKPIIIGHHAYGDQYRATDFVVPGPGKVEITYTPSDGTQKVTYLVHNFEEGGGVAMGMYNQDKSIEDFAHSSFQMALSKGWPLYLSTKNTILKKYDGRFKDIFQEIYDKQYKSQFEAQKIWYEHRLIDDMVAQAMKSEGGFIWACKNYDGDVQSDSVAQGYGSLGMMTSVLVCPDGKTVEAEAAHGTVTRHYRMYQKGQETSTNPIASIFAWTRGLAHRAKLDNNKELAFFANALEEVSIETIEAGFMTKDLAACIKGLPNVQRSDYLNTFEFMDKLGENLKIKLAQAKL
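IDH1-R132H (0.5 ug/mL dispensed) in pH 7.5 Tris buffer was preincubated 30 min with compound, then given a substrate mix of 0.016 mM NADPH and 2 mM alpha-KG for 80 min at room temperature; remaining NADPH was read by diaphorase/resazurin fluorescence.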
Coupling enz = counter-screen for Giardia aldolase inhibitors: coupling enzyme system; AID 2472; coupling enzyme system counterscreen, AmpLite Red fluorescence; activity change, negative = inhibition, % at 58.2 µM, hits read low; 0.67% of 290,000 active; in the data active = activity change below about -30%
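Coupling enzymes only (glyceraldehyde-3-phosphate) + compound, at 57.5 uM final, 10 min RT; add substrate/coupling/AmpLite Red mix, 20 min RT; fluorescence ex 525/em 598 nm. Actives flag coupling-system interference.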
Eya2 inh = blocks the phosphatase activity of human Eya2 | O00167 | recombinant Eya2, OMFP fluorescence dephosphorylation (OMFP is methylfluorescein phosphate) | Potency, µM (top dose mostly 76.9 µM), for the others: at the highest dose activity, negative = inhibition, most hits filed as inhibitors | 0.006% of 330,000 active | AID 488837; note: potency is the fitted concentration of half-maximal effect
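Eya2 (0.2 uM) preincubated 10 min at ambient with compound, then OMFP substrate added at 50 uM; 10 min reaction in 50 mM HEPES pH 7.5, 50 mM NaCl, 5 uM MgCl2, 0.05% BSA, 1 mM DTT. Fluorescence read at Ex 485/Em 525 nm.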
* hit, by the source's call; ? = inconclusive; · = not tested or not shown; [ ] = another dose, or the depositor's remark. Rows were chosen to be rich in hits. Some 1.5% of all compounds tested hit in one or more screens of this group. Unless noted, calls come from the whole dose curve; as a rule, active = well fitted curve in the direction sought with a large enough effect; inconclusive = small, poorly fitted or top-dose-only effect, or another doubt; inactive = no such curve, though single readings can be large; an effect the other way counts as inactive or inconclusive. % is set by controls: 0 for no effect and ±100 for the full control effect.

SMILES	TrxR1 substrate	rTrxR1 inhibitor	IDH1 R132H inh	Coupling enz	Eya2 inh
COC(=O)c1ccccc1NC1=C/C(=N\S(=O)(=O)c2cccs2)c2ccccc2C1=O	4%	8%	23%	4	-5%
CCOC(=O)/C=C/C(=O)Nc1cccc([N+](=O)[O-])c1	-13%	4µM*	1%	-12	0%
CC(C)=CCC1=C(OCC(=O)O)C(=O)c2ccccc2C1=O	-14%	-30%	21%	-45*	-5%
CNc1ccc(C=C2C=CC=C2)cc1	-6%	?	·	·	·
Cc1ccc(S(=O)(=O)N2CCN(C(=O)CSc3ncn[nH]3)CC2)c(C)c1	-8%	-8%	6%	·	24%
CCOc1ccccc1NC(=O)c1nc(S(=O)(=O)Cc2cccc(C)c2)ncc1Cl	-9%	7.1µM*	-15%	·	-8%
c1ccc2c(c1)CCN(c1nc3cc4c(cc3s1)OCCO4)C2	6%	-3%	0%	-38*	-11%
COCCn1c(C)c(C)c(S(=O)(=O)c2ccccc2)c1N	4%	20µM*	-5%	-7	?
CC(C)(C)n1ncc2c(=O)n(Cc3cccc(C(F)(F)F)c3Cl)cnc21	-3%	17%[57.1 µM]	·	·	·
CCC[C@@H]1C[C@@]1(CCC)C(NC(=O)OCc1ccccc1)c1ccc(-c2ccccc2)cc1 (some centres undefined)	·	·	·	-4	·
CC1(C)OC(=O)C2(Cc3cc([N+](=O)[O-])ccc3N3CCCCC32)C(=O)O1 (centres undefined)	-3%	-14%	·	·	·
CN1C(=O)CC(Nc2cccc3cccc(N)c23)C1=O (centres undefined)	1%	45µM*	0%	-41*	-16%
COc1ccc(C(C)=O)cc1COC(=O)c1cc(C)oc1C	-4%	10µM*	8%	3	3%
CCN(CC)Cc1cc(C(C)=O)ccc1OCC(C)C	-5%	35µM*	1%	-4	3%
CCCCN(CC)CCNC(=S)Nc1ccc2nc(N3CCN(C)CC3)cc(C)c2c1	0%	-12%	0%	0	-7%
COc1cccc(CN(C(=O)/C=C/c2ccco2)C2CCS(=O)(=O)C2)c1 (centres undefined)	2%	13µM*	-7%	0	2%
CC(OC(=O)c1ccccc1OCCOc1ccccc1)C(=O)Nc1ccc(Br)cc1 (centres undefined)	3%	31%	·	·	·
O=S(=O)(c1ccc(OC(F)(F)F)cc1)N1CCN(c2nc(-c3cccs3)nc3ccccc23)CC1	5%	2%	·	·	·
CC(=O)OC1(C(C)=O)CCC2C3CC(C(F)(F)F)C4=CC(=O)CCC4(C)C3CCC21C (centres undefined)	0%	16µM*	-4%	·	·
Cc1cc(C)cc(N(C(=O)CNC(=O)c2ccco2)C(C(=O)NC2CCCC2)c2cccnc2)c1 (centres undefined)	-6%	-4%	-6%	0	-6%
O=[N+]([O-])c1c(Nc2ccccn2)cc(Cl)c2nonc12	-12%	1.3µM*	1%	-57*	2%
CN(C)CCN1CCc2ccccc21	10%	12%	-1%	-43*	·
CNCC(O)COc1ccccc1 (centres undefined)	-4%	71µM*	10%	-2	9%
O=C(CC1(O)C(=O)N(CCc2ccccc2)c2ccccc21)c1ccco1 (centres undefined)	13%[57.1 µM]	4%[57.1 µM]	13%	-1	1%
COc1ccc(CNC(=O)/C=C/c2ccco2)cc1OC	3%	?	0%	1	14%
SMILES	TrxR1 substrate	rTrxR1 inhibitor	IDH1 R132H inh	Coupling enz	Eya2 inh
O=C(CN1C(=O)NC2(CCCCC2)C1=O)Oc1ccc2ccc(=O)oc2c1	379%	50µM*	17%	·	-16%
COc1cccc(/C=N/NC(=O)CCC(=O)Nc2ccc(Br)cc2)c1	-5%	14%	-5%	0	8%
NC(=O)c1ccsc1NC(=O)CCS(=O)(=O)c1ccccc1	-5%[57.1 µM]	8%[57.1 µM]	1%	4	7%
O=C(Oc1oc(-c2ccco2)nc1C=Nc1ccccc1)c1ccco1	21%[57.1 µM]	2.2µM*	2%	0	-5%
CC12C=C(/C=C/CCc3ccco3)C(C)(C1)C(CCc1ccco1)CC2=O (centres undefined)	·	·	·	0	·
COc1cc(OC)cc(-c2nnc3n2N=C(c2ccccc2OC)CS3)c1	·	·	·	-8	·
CCN(CC)CCCNC(=O)c1cn(CC)c2cc(N3CCN(C(=O)c4ccco4)CC3)c(F)cc2c1=O	76%	71µM*	0%	-6	-6%
O=C(O)CCC/C=C\C[C@@H]1[C@@H](/C=C/[C@H](O)C2Cc3ccccc3C2)[C@@H](F)C[C@@H]1O	8%[57.1 µM]	17%[57.1 µM]	·	·	5%
O=C1CSC(=S)N1/N=C/C=C/c1ccccc1	-7%	28µM*	0%	-1	-13%
